# Results: PubChem BioAssay AID1672 (Johns Hopkins Ion Channel Center, 2009)
# The campaign covered roughly 310,000 compounds. About 2,600 (0.84%) were called active. The sample holds actives, similar compounds and a random draw of the others, so the mix is not that of the screen. Values without a mark were called inactive.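 How the source made its calls: active means fluorescence ratio B-score at or below minus 3 SD of library scores, with starting-brightness B-score within 2 SD (cut at about -4.2 in these data); inactive means the rest.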
# Biological target: Inward rectifier potassium channel 2 (Mus musculus) (UniProt P35561)
# Sequence (P35561 whole entry, looked up): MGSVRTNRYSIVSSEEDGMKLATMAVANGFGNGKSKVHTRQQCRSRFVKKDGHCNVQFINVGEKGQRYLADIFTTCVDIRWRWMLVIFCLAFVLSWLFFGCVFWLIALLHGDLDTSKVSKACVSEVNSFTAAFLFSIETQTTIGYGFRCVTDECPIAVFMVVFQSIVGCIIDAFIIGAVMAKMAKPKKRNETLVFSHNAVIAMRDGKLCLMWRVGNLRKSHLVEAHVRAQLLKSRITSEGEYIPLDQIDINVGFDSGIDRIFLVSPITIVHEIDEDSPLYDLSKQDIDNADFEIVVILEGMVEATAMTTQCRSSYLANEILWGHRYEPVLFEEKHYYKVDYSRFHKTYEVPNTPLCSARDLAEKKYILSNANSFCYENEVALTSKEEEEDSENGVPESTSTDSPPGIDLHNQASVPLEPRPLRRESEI
# Test: blocks the mouse Kir2.1 inward-rectifier potassium channel (AID 1672);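 further: channel flux triggered by added potassium and thallium sulfate stimulus; B-score of peak minus minimum fluorescence over baseline after thallium stimulus; more negative B-score means stronger Kir2.1 block with less thallium influx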
# Details: HEK293-Kir2.1, FluxOR thallium flux fluorescence; at 10 µM; hits give low values
row,SMILES,B-score
1,CCOc1ccc(S(=O)(=O)N2CCN=C2Cc2ccccc2)cc1C,-3.8
2,COc1ccc(-c2nc3ccccc3c(=O)n2CCc2ccc(O)cc2)cc1,0.02
3,COc1cc(/C=N/Nc2ccc(C)cc2)cc(Br)c1O,-0.11
4,Cc1cccc(N2CC(C(=O)Nc3ccccc3N3CCCC3)CC2=O)c1C (centres undefined),0.2
5,CN(C(=O)c1cc2c(=O)n3ccccc3nc2s1)C1CCCCC1,-0.51
6,CCN(CC(=O)Nc1cc(Cl)ccc1C)C(=O)CN1C(=O)NC2(CCCC2)C1=O,-1.31
7,CCC(Cc1ccccc1)NS(=O)(=O)c1ccc2c(c1)NC(=O)CS2 (centres undefined),-7.18 (active)
8,CC1CC(C)(C)NC(=S)N1CCC(=O)N1CCN(Cc2ccccc2)CC1 (centres undefined),-0.96
9,Cc1ccc(-c2csc(NC(=O)C3=COCCO3)n2)cc1C,0.03
10,CC(C)(C)C(=O)Cn1c(NCCO)nc2ccccc21,-0.4
11,COc1ccc(C)cc1S(=O)(=O)Nc1cc2c3c(c1)CCC(=O)N3CCC2,0.54
12,CCS(=O)(=O)c1cc([N+](=O)[O-])c(Sc2ccccc2N)s1,0.71
13,OC(CNCCc1ccc(Cl)cc1Cl)COc1ccccc1 (centres undefined),-5.54 (active)
14,CN(N)c1nc(N2CCCC2)nc(N2CCCC2)n1,0.28
15,Cc1ccc(S(=O)(=O)N2CCN(C(=O)Cc3sc(C)nc3-c3ccc(F)cc3)CC2)c(C)c1,-0.03
16,COc1ccc(-c2nn(-c3ccccc3)cc2/C=C2/SC(=S)N(CCCC(=O)O)C2=O)c(C)c1,0.15
17,O=C(COC(=O)c1cccs1)Nc1ccccc1Cl,-0.93
18,O=C(CN1C(=O)c2ccccc2C1=O)NCc1ccc(C(=O)O)cc1,-0.03
19,COc1ccc(-c2cc(C(=O)N/N=C/c3cccnc3)c3ccccc3n2)c(OC)c1,0.47
20,CC(=O)Nc1ccc(SCC(=O)Nc2ccccc2Oc2ccccc2)cc1,-6.89 (active)
21,CCCCn1c(N)c(N(CCOC)C(=O)c2sc3ccccc3c2Cl)c(=O)[nH]c1=O,-0.1
22,CCn1c2ccccc2c2cc(NC(=O)CNC)ccc21,-5.93 (active)
23,CC(CCc1ccc(O)cc1)NCc1ccc(Cl)cc1Cl (centres undefined),-1.22
24,OC(COc1ccc(Br)cc1)CN1CCCC1 (centres undefined),-0.51

row,SMILES,B-score
1,Cc1ccn2c(=O)nc(SCC(=O)NCc3ccc(F)cc3)nc2c1,-1.27
2,Cc1ccc2c(C)c(C(=O)N3CCN(c4ccncc4)CC3)oc2c1C,-0.57
3,CCc1nc(SCC(=O)NNC(=O)c2ccc(C)cc2)c2ccccc2n1,-1.13
4,CC(C)(C)c1cc2cccnc2n1Cc1ccccc1,-3.38
5,Cc1ccc(-c2cc(C(=O)NC3CCN(Cc4ccccc4)CC3)c3ccccc3n2)cc1,0
6,COc1cccc(CC2(CO)CCCN(Cc3ccc(OC(F)F)cc3)C2)c1 (centres undefined),-1.05
7,CN1c2ccc([N+](=O)[O-])cc2C(C)(C)C12C=Cc1cc(C(=O)O)ccc1O2 (centres undefined),0.63
8,Cc1ccc(NC(=S)N(CCN2CCCCC2)Cc2ccco2)cc1C,-0.41
9,COc1cccc2[nH]c(C(=O)NCCc3ccccc3)cc12,0.06
10,O=C(COC(=O)Cc1c[nH]c2ccccc12)NCCc1ccccc1,-1.86
11,CCn1c2ccccc2c2cc(NC(=O)COC(=O)c3ccccc3Br)ccc21,1.33
12,Cc1c(Cl)cccc1NC(=S)NCc1ccc2c(c1)OCO2,-1.74
13,COCCCNC(=S)NC(=O)c1ccccc1,0
14,Cc1ccc2nc(NC(=O)CSc3nc(=O)n(CCCN(C)C)c4c3CCC4)sc2c1,-4.83 (active)
15,Cc1ccc2nc3n(c(=O)c2c1)CCC3,-2.3
16,O=C(Nc1ccccc1)N1CCN(Cc2ccccc2)CC1,0.76
17,CC(=O)Nc1ccc(Nc2c3ccccc3nc3ccccc23)cc1,0.07
18,COc1ccc(C(CNC(=O)c2cccc(S(=O)(=O)Nc3ccccc3Cl)c2)N2CCOCC2)cc1 (centres undefined),0.72
19,CSc1ncc(Sc2ccccc2)c(C(=O)O)n1,0.25
20,COc1ccc(F)c(-c2nc(CN3CCC(c4ccccc4)CC3)c(C)o2)c1,-6.63 (active)
21,Cc1ccc2nc(NC(=O)C3CSC4(C)CCC(=O)N34)sc2c1 (centres undefined),-0.28
22,CC(C)Sc1nnc([C@H](Cc2ccccc2)NC(=O)OC(C)(C)C)o1,-0.51
23,CCCCN1C(N)=NC[C@@H]1CC1CCCCC1,-1.04
24,COc1ccccc1NC(=O)COC(=O)c1ccccc1SCC(=O)N1CCCC1,1.77

row,SMILES,B-score
1,C=C(C)CNC(=O)c1ccc(OC2CCN(C(=O)COC)CC2)cc1,2.19
2,COc1ccc(N2CCC(CNC(=S)Nc3c(C)cccc3C)C2)cc1 (centres undefined),-6.34 (active)
3,Cc1cc(C)cc(OCc2nnc(SCC(=O)OC3CCCCC3)o2)c1,2.83
4,CCOc1ccccc1OCCCNCc1ccccc1,-3.69
5,CC1CCCN(CCOCCOc2ccccc2-c2ccccc2)C1 (centres undefined),-6.74 (active)
6,COc1ccc(OCC(O)CNCCNc2nccc(C(F)(F)F)n2)cc1 (centres undefined),-1.42
7,c1ccc(Cc2ccc(OCCn3ccnc3)cc2)cc1,-1.84
8,CC(=O)c1sc(N)nc1C,0.05
9,CC1COc2ccccc2N1S(=O)(=O)c1ccccc1 (centres undefined),-8.7 (active)
10,O=C(Nc1cccc(-c2cscn2)c1)C1CCN(Cc2ccsc2)CC1,-7.36 (active)
11,CCCCn1c(N)c(N(CCOC)C(=O)c2cccc(S(=O)(=O)N(C)c3ccccc3)c2)c(=O)[nH]c1=O,-1.94
12,Cc1ccc(S(=O)(=O)NCCC(=O)NNC(=O)C2COc3ccccc3O2)cc1 (centres undefined),-0.97
13,COc1ccc(NC(=S)NCCN2CCC(C)CC2)cc1,-1.95
14,Cc1ccc(C)c(OCCC(=O)OCC(=O)NC(=O)NCc2ccccc2)c1,-1.35
15,CCNC(=S)Nc1cccc(Cl)c1C,0.45
16,CC(CN1CCCCC1)c1ccccc1 (centres undefined),-0.88
17,CCCCN(C(=O)c1ccc(C)o1)c1c(N)n(CCCC)c(=O)[nH]c1=O,1.81
18,O=C(NC(Nc1nc2ccc([N+](=O)[O-])cc2s1)(C(F)(F)F)C(F)(F)F)c1ccccc1,-10.5 (active)
19,C(=C\c1ccccc1)/CSc1nnc(-c2cccnc2)n1Cc1ccco1,-6.26 (active)
20,CCCOc1ccc(Cl)cc1Nc1nc(NCCO)nc(N2CCCC2)n1,0.67
21,COc1ccccc1CN(C)C(=O)C1(c2ccc(Cl)cc2)CC1,-7.43 (active)
22,CCN(CC)c1ccc(NC(=O)c2ccc(=O)[nH]c2)cc1S(=O)(=O)Nc1ccc(OC)cc1,0.31
23,CC1CN(C(=O)COC(=O)c2cccc(NS(=O)(=O)c3ccccc3)c2)CC(C)O1 (centres undefined),-4.76 (active)
24,CCOC(=O)c1c(C)[nH]c(C)c1S(=O)(=O)N(C)CC(=O)Nc1ccccc1C,-0.21

row,SMILES,B-score
1,CCCCn1c(N)c(N(CC(C)C)C(=O)c2ccc(-n3c(C)ccc3C)cc2)c(=O)[nH]c1=O,-1.14
2,CCOc1cc(/C=N/NC(=O)c2cccc(S(=O)(=O)N3CCOCC3)c2)ccc1OCC(=O)N(C)C,0
3,COc1ccccc1C(=O)Nc1ccccc1C(=O)Nc1ccccc1,1.53
4,COc1ccc(OC)c(NC(=S)N2CCc3ccccc3C2)c1,0.14
5,OC(CNCc1ccc2c(c1)OCO2)COc1ccccc1 (centres undefined),0.51
6,Cn1ccsc1=NC(=O)c1cc(S(=O)(=O)N2CCOCC2)ccc1Cl,-1.21
7,Cc1ccccc1NC(=O)COc1cccc2c1CCNC2=O,-0.1
8,CCOc1ccc(S(=O)(=O)N2CCC(C(=O)OCc3ccc(OC)cc3)CC2)cc1,-1.22
9,CN(CC(=O)NCc1cccnc1)S(=O)(=O)c1cc(Cl)ccc1Cl,0.05
10,COc1ccc(Cl)cc1NC(=O)CN1CCN(C(=O)N2CCOCC2)CC1,-2.11
11,O=C(CCC1CCCCC1)Nc1cc(C(F)(F)F)ccc1N1CCOCC1,-0.88
12,Cc1c(C)n2c(SCC(=O)NC3CCCC3)nnc2[nH]c1=O,0.79
13,O=C(NC1CCN(Cc2ccccc2)CC1)c1c(F)cccc1F,0.03
14,CC(Oc1ccc(Br)cc1)C(=O)NCC(c1ccco1)N1CCCCC1 (centres undefined),-1.52
15,CCOc1ccccc1NS(=O)(=O)c1cc2c3c(c1)C(C)C(=O)N3CCC2 (centres undefined),-0.71
16,Cc1cc(C)cc(NC(=O)CSc2ccccc2)c1,0.12
17,CC(C)(c1ccccc1)c1ccc(OCCN)cc1,-6.43 (active)
18,COc1cccc(CN(C)CC(O)COC(c2ccccc2)c2ccccc2C)c1 (centres undefined),-9.28 (active)
19,Clc1cccc(Cl)c1OCCOCCNCc1ccccc1,-7.4 (active)
20,COC(=O)c1ccc(NC(=O)c2ccccc2NS(=O)(=O)c2ccccc2)cc1,-0.07
21,COc1ccccc1CNS(=O)(=O)c1ccc2c(c1)NC(=O)CS2,-3.14
22,CN(C)CCOCCOc1ccc(Cl)c2ccccc12,-5.07 (active)
